# Laboratory results from ChEMBL document CHEMBL3988442, “University of Dundee, Small-Polar-MMV Screening Library” (2021).
# The whole screen tested about 66,000 compounds, of which about 960 (1.5%) showed an effect of 50% or more. What follows is part of a selection rich in strong results, with near analogues and random picks from the rest.
# System: Trypanosoma brucei
# Assay: Trypanosoma brucei 72 hour study
# Assay type: functional, organism-based
# Design: scale not given: in the data most compounds retested in dose-response had high values
smiles,measurement,setting,value
CS(=O)(=O)Cc1nc(CN2CCOc3ccccc3C2)cs1,Percent Effect,"30.3 µM, […]",7.732%
CS(=O)(=O)Cc1nc(CN2CCc3ccccc3CC2)cs1,Percent Effect,"30.3 µM, […]",3.123%
CC1(C)CN(Cc2csc(CS(C)(=O)=O)n2)Cc2ccccc21,Percent Effect,"30.3 µM, […]",100.6%
CCc1noc(CN(C)CC(c2cccs2)N2CCOCC2)n1 (configuration not stated),Percent Effect,"30.3 µM, […]",-14.32%
O=C1CC[C@]2(CC[C@@H](NC(=O)NCc3ccccc3)CC2)N1,Percent Effect,"30.3 µM, […]",-21.31%
CC(C)C[C@@H]1N[C@H](C(=O)NCC2CC2)Cc2c[nH]c3cccc1c23,Percent Effect,"30.3 µM, […]",62.49%
CCc1cccc(N2CCC(NC(=O)C3CCOCC3)CC2)c1,Percent Effect,10 µM,-25.13%
same,Percent Effect,"30.3 µM, […]",-1.63%
CC(C)C[C@@H]1N[C@H](C(=O)NC(C)C)Cc2c[nH]c3cccc1c23,Percent Effect,"30.3 µM, […]",19.91%
O=C(NC1CCOCC1)C1CC(=O)N(Cc2ccccn2)C1 (configuration not stated),Percent Effect,"30 µM, 30.03 µM",11.72%
COC(=O)[C@@H]1Cc2c[nH]c3cccc(c23)[C@H](CC(C)C)N1,Percent Effect,"30.3 µM, […]",0.4079%
CC(C)C[C@@H]1N[C@H](C(=O)NC2CCOCC2)Cc2c[nH]c3cccc1c23,Percent Effect,"30.3 µM, […]",74.51%
Cc1cnn(C2CCCN(C(=O)Cc3ccc(C#N)cc3)C2)c1 (configuration not stated),Percent Effect,10 µM,-12.45%
same,Percent Effect,"30.3 µM, […]",-6.124%
CC(C)=CCN1C(=O)[C@H]2CC[C@@H]1CN(c1ncccc1F)C2,Percent Effect,"30 µM, 30.03 µM",-6.371%
Cc1cc(=O)n(CCNS(=O)(=O)c2cccc(C(F)(F)F)c2)cn1,Percent Effect,"30 µM, 30.03 µM",-14.9%
O=C(O)C(F)(F)F.O=C(O)C(F)(F)F.c1cncc(-c2ccc3c(c2)CCC32CCN(Cc3nccs3)CC2)c1,Percent Effect,"30.3 µM, […]",13.64%
CN(C)CC(=O)N1CCC2(CCc3cc(-c4cccnc4)ccc32)CC1.O=C(O)C(F)(F)F.O=C(O)C(F)(F)F,Percent Effect,"30.3 µM, […]",1.858%
O=C(O)C(F)(F)F.O=C(O)C(F)(F)F.c1cncc(-c2ccc3c(c2)CCC32CCN(Cc3ccco3)CC2)c1,Percent Effect,"30.3 µM, […]",53.48%
CNC(=O)CN1CC[C@H]2CN(C(=O)c3cccc(C)c3)C[C@H]2C1.O=C(O)C(F)(F)F,Percent Effect,"30.3 µM, […]",-49.02%
CC[C@H](C)[C@H](N)C(=O)Nc1nc(-c2cnc(N(C)C)nc2)cs1,Percent Effect,"30.3 µM, […]",53.79%
CC[C@H](C)[C@H](N)C(=O)Nc1nc(-c2cnc(N3CCOCC3)nc2)cs1,Percent Effect,"30.3 µM, […]",13.61%
CC[C@@H](C)[C@@H](N)C(=O)Nc1cccc(-c2cnc(N(C)C)nc2)c1,Percent Effect,"30.3 µM, […]",97.6%
CC[C@@H](C)[C@@H](N)C(=O)Nc1cccc(-c2cnc(N(C)CCO)nc2)c1,Percent Effect,"30.3 µM, […]",-10.78%
CC[C@H](C)[C@H](N)C(=O)Nc1nc(-c2cnc(N(C)CCO)nc2)cs1,Percent Effect,"30.3 µM, […]",-2.058%
CC[C@@H](C)[C@@H](N)C(=O)Nc1cccc(-c2cnc(N)nc2)c1,Percent Effect,"30.3 µM, […]",-21.58%
COc1ccc(N(c2ccccc2)c2ccc(C(=O)O)s2)cc1,Percent Effect,"30.3 µM, […]",-3.945%
O=C(O)CC(O)(CC(=O)O)C(=O)O.OCCN(Cc1ccncc1)CC1(c2ccc(Cl)cc2)CC1,Percent Effect,"30.3 µM, […]",-34.12%
Cn1cnc2c1C(COCC1CCOCC1)CN(C1CCOCC1)C2.O=C(O)C(F)(F)F.O=C(O)C(F)(F)F (configuration not stated),Percent Effect,"30 µM, 30.03 µM",15.95%
Cl.c1cnc2c(c1)cc([C@H]1CCCO1)n2CCN1CCCC1,Percent Effect,"30.3 µM, […]",24.71%
Cn1cccc1C(=O)N1CCC2(CCCN2Cc2ccccc2)CC1.O=C(O)C(F)(F)F,Percent Effect,"30 µM, 30.03 µM",11.3%
Cc1nn(C)c2c(=O)n(CC(=O)Nc3cc(Cl)cc(Cl)c3)nnc12,Percent Effect,"30 µM, 30.03 µM",63.83%
CCn1nc(C)c2nnn(CC(=O)Nc3ccccc3)c(=O)c21,Percent Effect,"30.3 µM, […]",-5.47%
CCn1nc(C)c2nnn(CC(=O)Nc3cccc(Cl)c3)c(=O)c21,Percent Effect,"30 µM, 30.03 µM",35.21%
CCn1nc(C)cc1C(=O)N1C[C@@H]2C[C@@H](C)O[C@@H]2C1.O=C(O)C(F)(F)F,Percent Effect,"30.3 µM, […]",3.708%
COCC1CN(C(=O)c2ccoc2)Cc2cnn(CC3CCOCC3)c21.O=C(O)C(F)(F)F (configuration not stated),Percent Effect,"30.3 µM, […]",-46.76%
NC1C=C(C(F)(F)F)NC=C1c1ccccc1 (configuration not stated),Percent Effect,"30.3 µM, […]",8.109%
CC(C)CC(=O)N1C[C@@H]2CCN(c3cnccn3)C[C@@H]2C1.O=C(O)C(F)(F)F,Percent Effect,"30.3 µM, […]",-10.22%
CC(C)(C)S(=O)(=O)CCNC(=O)c1ccc2ccccc2c1,Percent Effect,"30 µM, 30.03 µM",-8.633%
CC(C)(C)S(=O)(=O)CCNC(=O)c1ccc2cc[nH]c2c1,Percent Effect,"30 µM, 30.03 µM",101.8%
CC(C)(C)OC(=O)NCCNC(=O)c1ccc2cc[nH]c2c1,Percent Effect,"30 µM, 30.03 µM",3.798%
CN1CCN(CCO)C(=O)C12CCN(Cc1ccsc1)CC2.O=C(O)C(F)(F)F.O=C(O)C(F)(F)F,Percent Effect,"30.3 µM, […]",-7.984%
CN(C(=O)[C@H]1CSCN1C(=O)OC(C)(C)C)C1CC1,Percent Effect,"30 µM, 30.03 µM",-17.54%
Cn1nc2c(cc1=O)CN(Cc1coc(-c3cccc(F)c3)n1)CC2,Percent Effect,"30.3 µM, […]",75.84%
Cn1nc2c(cc1=O)CN(Cc1coc(-c3ccc(F)cc3)n1)CC2,Percent Effect,"30.3 µM, […]",21.89%
Cn1nc2c(cc1=O)CN(Cc1coc(-c3ccccc3)n1)CC2,Percent Effect,"30.3 µM, […]",-6.992%
CN1CCN(c2ccc(F)cc2NC(=O)NCc2ccon2)CC1,Percent Effect,"30.3 µM, […]",-94.37%
Cc1nccn1CC1CCN(C(=O)Cc2ccccc2)CC1,Percent Effect,"30 µM, 30.03 µM",-11.09%
CC(C)N(C)Cc1cnc2n1CCN(Cc1ccsc1)C2.O=C(O)C(F)(F)F.O=C(O)C(F)(F)F,Percent Effect,"30.3 µM, […]",-0.145%
Cc1cc(-c2nccs2)nc(C2CCN(Cc3ccc(F)cc3)CC2)n1.Cl,Percent Effect,"30.3 µM, […]",-1.786%
Cc1cc(NC(=O)CN2CCc3cncnc3C2)on1,Percent Effect,"30.3 µM, […]",8.362%
same,Percent Effect,"10 mM, 10 mM as filed; unlikely as a test dose",-44.64%
CC(C)c1cc(NC(=O)CN2CCc3cncnc3C2)on1,Percent Effect,"30 µM, 30.03 µM",51%
CC(C)(C)c1cc(NC(=O)CN2CCc3cncnc3C2)on1,Percent Effect,"30.3 µM, […]",8.588%
same,Percent Effect,"10 mM, 10 mM as filed; unlikely as a test dose",-38.22%
COC[C@@H]1CCC[C@@]12CN(Cc1ccco1)CCO2.O=C(O)C(F)(F)F,Percent Effect,"30 µM, 30.03 µM",-1.793%
CCn1cc(N2Cc3nc(N4CCCC4)ncc3C2=O)cn1,Percent Effect,"30.3 µM, […]",-27.06%
Cc1cccnc1N1CCN(C(=O)C(C)n2ccnc2C(C)C)CC1 (configuration not stated),Percent Effect,"30 µM, 30.03 µM",78.55%
Cc1cc(N2CCN(C(=O)C(C)n3ccnc3C(C)C)CC2)cc(C)n1 (configuration not stated),Percent Effect,"30 µM, 30.03 µM",-26.06%
CC(C)c1nccn1C(C)C(=O)N1CCN(c2ccccc2Cl)CC1 (configuration not stated),Percent Effect,"30 µM, 30.03 µM",16.25%
CN(C)CC1CN(C(=O)CCc2ccccc2)Cc2nccn2C1.O=C(O)C(F)(F)F (configuration not stated),Percent Effect,"30 µM, 30.03 µM",-27.78%
O=C1O[C@@H]2CN(CCc3ccccc3)C[C@@H]2N1CCCN1CCOCC1,Percent Effect,"30 µM, 30.03 µM",-26.55%
O=C1O[C@@H]2CN(Cc3ccccc3)C[C@@H]2N1CCCN1CCOCC1,Percent Effect,"30 µM, 30.03 µM",65.91%
O=C1O[C@@H]2CN(Cc3ccncc3)C[C@@H]2N1CCCN1CCOCC1,Percent Effect,"30 µM, 30.03 µM",-21.02%
CC(C)CC(=O)N1CC[C@@H]2[C@H](CC1)N(Cc1cccnc1)CCS2(=O)=O.O=C(O)C(F)(F)F.O=C(O)C(F)(F)F,Percent Effect,"30.3 µM, […]",-39.88%
Cc1cccc(CN(Cc2ccccn2)Cc2ncc(C(C)(C)C)o2)c1,Percent Effect,"30.3 µM, […]",99.39%
Cc1cccc(CN(Cc2ccccn2)S(=O)(=O)N(C)C)c1,Percent Effect,"30.3 µM, […]",5.656%
CCN(Cc1cccc(Cl)c1)Cc1ncc(C(C)(C)C)o1,Percent Effect,"30.3 µM, […]",-76.17%
Cc1ccc(SCCN(C)C(=O)c2cn([C@H]3CC[C@@H](N)CC3)nn2)cc1,Percent Effect,"30.3 µM, […]",-119%
Cc1ccc(SCCCNC(=O)c2cn([C@H]3CC[C@@H](N)CC3)nn2)cc1,Percent Effect,"30.3 µM, […]",59.21%
CCN(CCSc1ccccc1)C(=O)c1cn([C@H]2CC[C@@H](N)CC2)nn1,Percent Effect,"30.3 µM, […]",-71.42%
CC(=O)Nc1nc(CN2CCCC2Cn2cccn2)cs1 (configuration not stated),Percent Effect,"30.3 µM, […]",98.13%
CN(C)C(=O)Cc1nc(CN2CCCC2Cn2cccn2)cs1 (configuration not stated),Percent Effect,"30.3 µM, […]",-75.86%
CCCc1nc(CN2CCCC2Cn2cccn2)cs1 (configuration not stated),Percent Effect,"30.3 µM, […]",100.2%
CN(C)C(=O)Cc1nc(CN2CCCCC2Cn2cccn2)cs1 (configuration not stated),Percent Effect,"30 µM, 30.03 µM",-14.9%
CC(C)c1nc(CN2CCCCC2)cs1,Percent Effect,"30 µM, 30.03 µM",11.44%
CCCc1nc(CN2CCCC2Cn2cncn2)cs1 (configuration not stated),Percent Effect,"30 µM, 30.03 µM",2.721%
CC(C)c1nc(CN2CCCCC2Cn2cncn2)cs1 (configuration not stated),Percent Effect,"30.3 µM, […]",7.247%
same,Percent Effect,"10 mM, 10 mM as filed; unlikely as a test dose",-40.32%
CN(C)C(=O)Cc1nc(CN2CCCCC2Cn2cncn2)cs1 (configuration not stated),Percent Effect,"30.3 µM, […]",-54.68%
CC(=O)Nc1nc(CN2CCCCC2Cn2cccn2)cs1 (configuration not stated),Percent Effect,"30 µM, 30.03 µM",16.1%
CCCc1nc(CN2CCCCC2Cn2cncn2)cs1 (configuration not stated),Percent Effect,"30.3 µM, […]",101.4%
same,Percent Effect,"10 mM, 10 mM as filed; unlikely as a test dose",-40.08%
CC(=O)Nc1nc(CN2CCCC2Cn2cncn2)cs1 (configuration not stated),Percent Effect,"30 µM, 30.03 µM",3.686%
CC(C)c1nc(CN2CCCC2CN2CCCC2)cs1 (configuration not stated),Percent Effect,"30.3 µM, […]",99.84%
CN(C)Cc1nc(-n2cnc(C(=O)NCC3CC3)c2)n2ccccc12,Percent Effect,"30.3 µM, […]",-8.964%
CN1C(=O)CC(C(=O)O)C12CCN(c1ccc3ccccc3n1)CC2 (configuration not stated),Percent Effect,"30 µM, 30.03 µM",-0.482%
COc1ccc(CC(=O)N2CC(=O)NCC(C)(C)C2)cc1,Percent Effect,"30.3 µM, […]",-15.32%
O=C(NC[C@@H]1C[C@@H]2CN(C(=O)CO)C[C@H]2O1)c1ccsc1,Percent Effect,"30.3 µM, […]",-12.73%
Cc1nn(C)c(C)c1S(=O)(=O)N1CC[C@@H]2O[C@@H](C)C[C@H]2C1.O=C(O)C(F)(F)F,Percent Effect,"30.3 µM, […]",5.348%
CN(C)CCN1C(=O)CCC12CCCN(C(=O)C1CC=CC1)CC2.O=C(O)C(F)(F)F (configuration not stated),Percent Effect,"30.3 µM, […]",14.28%
OCc1csc(N2CCCC(COc3cccc(F)c3)C2)n1 (configuration not stated),Percent Effect,"30 µM, 30.03 µM",-13.56%
COc1ccc(OCC2CCCN(c3nc(CO)cs3)C2)cc1 (configuration not stated),Percent Effect,"30 µM, 30.03 µM",85.11%
Cc1ccc(OCC2CCCN(c3nc(CO)cs3)C2)cc1 (configuration not stated),Percent Effect,"30 µM, 30.03 µM",49.4%
Cc1nc2cc(-c3nccn3C)nn2c(N2CCCC(CO)C2)c1C (configuration not stated),Percent Effect,"30.3 µM, […]",21.68%
Cc1nc2cc(-c3nccn3C)nn2c(N2CCCC(O)C2)c1C.Cl (configuration not stated),Percent Effect,"30.3 µM, […]",-11.86%
CCc1c(C)nc2cc(-c3nccn3C)nn2c1N1CCCC(CO)C1 (configuration not stated),Percent Effect,"30.3 µM, […]",50.14%
